A short description of assay [1]: AP1 Signaling Pathway (AID 357; active means well fitted curve in either direction with a large enough effect, not every such curve was filed as active;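 further: ME-180 reporter cells stimulated with EGF at its EC50 level; on the % scale 0 is the no-effect control and ±100 the full control effect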). In short, it runs like this: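 A ratiometric CCF4 readout (405 nm excitation; 460 and 530 nm emission) quantified AP-1-driven beta-lactamase in ME-180 cells after 5 h with compound and EC50 EGF; AC50 values were derived for activators and inhibitors.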
Assay [2] deals with Cytochrome P450 1A2 (Homo sapiens) (UniProt P05177). Kind of assay: p450-cyp1a2 (AID 410; calls by dose curve; further: potency means the concentration at half of the fitted maximal effect;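 on activity change, negative = inhibition: -100% = full effect of reference inhibitor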). In short, it runs like this:
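Luminescent demethylation readout: Luciferin-ME (100uM, equal to Km) turned over by 20nM CYP1A2 for 60 min at room temperature after NADPH regeneration addition, following 10 min compound preincubation. Normalization used 57 uM furafylline as full inhibition.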

Assay [3] is described as follows: NFAT Signaling Pathway (AID 444; active means well fitted curve in either direction with a large enough effect, not every such curve was filed as active;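 further: carbachol stimulus at about its EC50 of 1 µM final; on the % scale 0 is the no-effect control and ±100 the full control effect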). The note with it: Jurkat NFAT-bla M1, carbachol, beta-lactamase ratio, 5 h. In short, it runs like this: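 Jurkat cells with NFAT-driven β-lactamase reporter and co-expressed M1 receptor, stimulated with carbachol (final 1 uM, ~EC50), compound titration, 5 h at 37 °C. CCF4 loaded 1 h at RT; 460/530 nm ratio gave %activity and AC50.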

The nature of assay [4]: Stat Signaling Pathway (AID 446; active means well fitted curve in either direction with a large enough effect, not every such curve was filed as active;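 further: ME-180 cervical cancer cells given 40 pM IL-6 alongside compound; SIE-controlled beta-lactamase reporter measured as 460/530 nm FRET emission ratio; on the % scale 0 is the no-effect control and ±100 the full control effect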). In short, it runs like this:
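Emission at 460 and 530 nm (excitation 405 nm) reports SIE-controlled beta-lactamase in ME-180 cells. Cells received compound with 40 pM IL-6 for 5 hrs at 37 C; data scaled between 300 pM IL-6 and 125 nM JAK-inhibitor controls.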

In assay [5] the target is Glucocorticoid receptor (Homo sapiens) (UniProt P04150). The assay can be described thus: GR-GFP Redistribution (AID 450;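 active means compounds whose dose series gives a full or clear partial fitted curve of increased nuclear translocation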; further: potency means the concentration at half of the fitted maximal effect). The note with it: U2OS GR-GFP nuclear translocation, laser cytometry, 2 h.
The target is the same in assay [6]. The assay can be described thus: GR-EFC Redistribution (AID 451; calls by dose curve; further: potency means the concentration at half of the fitted maximal effect). The note with it: CHO-K1 GR-EFC translocation, beta-gal luminescence, 2 h. In short, it runs like this:
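CHO-K1 cells expressing nuclear EA and GR-ED fragments of b-gal; compounds titrated up to 46 uM final, 2 h at 37 C. GR nuclear translocation read as complemented b-gal luminescence after 1 h RT detection.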

Assay [7] concerns the target Mitogen-activated protein kinase 10 (Mus musculus) (UniProt Q61831). The assay can be described thus: JNK3 AlphaScreen Assay (AID 530; active means well fitted curve in either direction with a large enough effect, not every such curve was filed as active;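 further: kinase came from lysate of stimulated human HepG2 cells; signal reports phosphorylation of biotinylated GST-cJun 1-79 at Ser73 with 10 µM ATP; on the % scale 0 is the no-effect control and ±100 the full control effect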). The procedure, abridged: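 Activity was read by AlphaScreen after JNK3-containing HepG2 lysate (cytokine pre-activated) phosphorylated biotinylated GST-cJun with 10 uM ATP at room temperature. Phospho-Ser73 cJun antibody with Protein-A acceptor beads provided detection.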
Background: In Alpha technology, singlet oxygen from a donor bead excites a nearby acceptor bead.

The target of assay [8] is 3',5'-cyclic-AMP phosphodiesterase 4B (Homo sapiens) (UniProt Q07343). The assay can be described thus: qHTS Assay for Inhibitors of PDE-IV (AID 607; active means well fitted activation curve with a large enough effect in the main read-out, with a control signal flat, not every such curve was filed as active; further: % of control where 0% means no effect). In short, it runs like this:
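The readout is membrane depolarisation from a cAMP-sensing CNG channel, detected with a potential dye at ex 535/em 590. Cells were HEK293-derived (endogenous PDE-IV) at 1000 cells/well, titrated up to 22.9 uM final.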

Assay [9] in a line: qHTS Assay for Lipid Storage Modulators (AID 1519; calls by dose curve). Particulars: Drosophila S3 cells, BODIPY lipid droplet/cell ratio, laser cytometry, cells loaded with oleic acid. The procedure, abridged:
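Cells seeded at 5,000 per well were treated with compounds over a concentration series and loaded with oleic acid (400 uM, as added). Lipid droplet fluorescence (488 nm excitation, 500-530 nm channel) was read by laser-scanning cytometry and normalized to 20 uM Triacsin C.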

The target in assay [10] is Ubiquitin carboxyl-terminal hydrolase 1 (Homo sapiens) (UniProt O94782). The assay can be described thus: Inhibitors of USP1/UAF1: Pilot qHTS (AID 504865).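 Further: rhodamine fluorescence freed from ubiquitin-rhodamine substrate followed over time; top concentration of the series differs between compounds; on the % scale 0 is the no-effect control and ±100 the full control effect; nearly all actives have a fitted effect of over 35% in size.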 The procedure, abridged: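 Kinetic fluorescence assay: 1nM USP1/UAF1, 15 min compound preincubation, then 150nM Ub-Rho; 480/540 nm.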
A general note: In qHTS, concentration-response curves come from the screen itself.

For assay [11], the target named is Luciferin 4-monooxygenase (Photinus pyralis) (UniProt P08659). Kind of assay: Biochemical firefly luciferase enzyme assay for NPC (AID 624030).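 Further: purified P. pyralis luciferase at 10 nM with luciferin and ATP substrate; 0% = DMSO and -100% = full luciferase inhibition by PTC124 control; nearly all actives have a fitted effect of over 70% in size.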 In short, it runs like this: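 Purified P. pyralis luciferase at 10 nM in 50 mM Tris Acetate (final), luminescence read within 5 minutes of enzyme addition to compounds. Activity normalised to PTC124 versus DMSO; concentration-response curves classed by r2, magnitude and activity.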

Assay [12] can be described thus: S16 Schwann cell PMP22 intronic element firefly luciferase assay (AID 624032).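 Further: plate controls were DMSO for no effect and PTC124 positive control mean for full effect; nearly all actives have a fitted effect of over 30% in size.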 In short, it runs like this:
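Rat S16 Schwann cells stably carrying firefly luciferase driven by a PMP22 intronic element, in 10% FBS, treated 24 h at 37 C. ONE-Glo luminescence normalized to PTC124 control and DMSO (0%); curves classed by r2, magnitude and activity.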

The nature of assay [13]: qHTS profiling for inhibitors of Plasmodium falciparum proliferation (AID 504749).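 Further: 0% = DMSO vehicle and full inhibition = artemisinin control; nearly all actives have a fitted effect of over 60% in size.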 Particulars: P. falciparum in erythrocytes, SYBR Green DNA, 72 h. The procedure, abridged:
(§1)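 Each compound contacts P. falciparum-infected red blood cells for 72 h at 37 C; lysis buffer (Tris, EDTA, saponin, Triton X, SYBR Green I) is added and fluorescence measured next morning; values normalized to controls.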

The subject of a further assay is C2A. Described as above. The note with it: P. falciparum in erythrocytes, SYBR Green DNA, 72 h; series mostly up to 28.7 µM. The procedure, abridged:
as §1

For the next assay, the system named is FAB9. The assay is described as above. The note with it: P. falciparum in erythrocytes, SYBR Green DNA, 72 h; series mostly up to 28.7 µM. In short, it runs like this:
as §1

The next assay has as its system CP185. The description is as above. Particulars: P. falciparum in erythrocytes, SYBR Green DNA, 72 h; series mostly up to 28.7 µM. In short, it runs like this:
as §1

Assay [14] addresses Cytochrome P450 3A4 (Homo sapiens) (UniProt P08684). The assay can be described thus: qHTS Assay for Inhibitors and Substrates of Cytochrome P450 3A4 (AID 884). Further: on the % scale 0 is the no-effect control and ±100 the full control effect; nearly all actives have a fitted effect of over 50% in size. In short, it runs like this:
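Luminescent readout of luciferin produced by CYP3A4 (20 nM) dealkylation of Luciferin-PPXE, 25 uM (its KM). NADPH-driven reaction ran 60 min at RT after 10 min compound preincubation; data scaled to 57 uM ketoconazole as 100% inhibition.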

Assay [15] is described as follows: Confirmation and Secondary Assay for Modulators of Hemoglobin Beta Chain Splicing at IVS2 654 locus (AID 910).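 Further: HeLa cells stably carrying EGFP split by mutant beta-globin IVS2-654 intron; % of control where 0% means no effect.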 In short, it runs like this: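 HeLa cells stably expressing EGFP interrupted by β-globin IVS2-654 intron, seeded overnight in Opti-MEM/2% FCS, then treated 2 days at 37 °C. Restored splicing read as total peak GFP intensity per well by laser scanning cytometry (488 nm excitation, 500–520 nm emission); 500 nM antisense PNA as control.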

Assay [16] in a line: Confirmation and Secondary Assay for Modulators of Hemoglobin Beta Chain Splicing at IVS2 705 locus (AID 930).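 Further: HeLa cells stably expressing the EGFP-705 splicing reporter; GFP fluorescence per well restored by corrected splicing of the IVS2-705 intron in EGFP; % of control where 0% means no effect.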 The procedure, abridged: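 Stable HeLa line with EGFP disrupted by mutant beta-globin intron 2 (705). Overnight attachment, then 2 days of compound at 37C, 5% CO2. Signal: peak GFP intensity summed over objects 5-250 µm.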
In assay [17] the target is Cytochrome P450 3A4 (Homo sapiens) (UniProt P08684). Kind of assay: qHTS Assay for Activators of Cytochrome P450 3A4 (AID 885). Further: nearly all actives have a fitted effect of over 65% in size. In short, it runs like this:
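Activators are scored by enhanced luminescence from CYP3A4 conversion of luciferin-PPXE (25uM, equal to KM) to luciferin, after 60 min at RT with an NADPH-regenerating system.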

Setting [18] is: measured here: cell count channel max response.
Where [19] appears, read: measured here: lipid channel max response.

SMILES strings stand for the structures. Values joined by “and” are separate entries in the source; they are usually repeats but may differ in a detail not shown here. Identical values can stand only once. Inconclusive results are not listed. Active and inactive are the calls of the source. Unless noted, the call rests on the fitted dose curve; in most records, active means well fitted curve in the direction sought with a large enough effect; inconclusive means small, poorly fitted or top-dose-only effect, or another doubt; inactive means no such curve, though single readings can be large; an effect the other way counts as inactive or inconclusive.

Consider seven molecules from PubChem BioAssay (NCATS).

Glucocorticoid receptor (Homo sapiens), sequence (P04150 whole entry, looked up): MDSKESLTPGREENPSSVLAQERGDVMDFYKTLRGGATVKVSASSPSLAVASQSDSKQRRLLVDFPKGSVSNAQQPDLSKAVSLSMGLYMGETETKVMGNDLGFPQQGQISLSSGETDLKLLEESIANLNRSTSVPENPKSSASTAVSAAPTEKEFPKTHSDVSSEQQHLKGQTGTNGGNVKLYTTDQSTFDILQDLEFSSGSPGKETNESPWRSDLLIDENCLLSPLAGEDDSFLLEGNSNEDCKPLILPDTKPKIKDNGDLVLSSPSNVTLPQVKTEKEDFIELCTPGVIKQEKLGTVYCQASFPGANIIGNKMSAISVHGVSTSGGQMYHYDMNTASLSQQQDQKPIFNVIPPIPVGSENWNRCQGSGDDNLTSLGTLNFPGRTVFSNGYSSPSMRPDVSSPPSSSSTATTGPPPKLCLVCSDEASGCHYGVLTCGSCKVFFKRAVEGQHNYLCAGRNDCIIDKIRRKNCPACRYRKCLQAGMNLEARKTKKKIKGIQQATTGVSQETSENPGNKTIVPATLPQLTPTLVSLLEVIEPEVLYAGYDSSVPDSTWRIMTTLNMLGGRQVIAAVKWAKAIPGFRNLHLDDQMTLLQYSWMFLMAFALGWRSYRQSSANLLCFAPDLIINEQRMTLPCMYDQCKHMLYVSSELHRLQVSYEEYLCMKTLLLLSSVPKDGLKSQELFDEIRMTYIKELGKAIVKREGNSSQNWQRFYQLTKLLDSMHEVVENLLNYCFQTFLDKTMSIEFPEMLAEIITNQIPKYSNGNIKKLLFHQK
Cytochrome P450 1A2 (Homo sapiens), sequence (P05177 whole entry, looked up): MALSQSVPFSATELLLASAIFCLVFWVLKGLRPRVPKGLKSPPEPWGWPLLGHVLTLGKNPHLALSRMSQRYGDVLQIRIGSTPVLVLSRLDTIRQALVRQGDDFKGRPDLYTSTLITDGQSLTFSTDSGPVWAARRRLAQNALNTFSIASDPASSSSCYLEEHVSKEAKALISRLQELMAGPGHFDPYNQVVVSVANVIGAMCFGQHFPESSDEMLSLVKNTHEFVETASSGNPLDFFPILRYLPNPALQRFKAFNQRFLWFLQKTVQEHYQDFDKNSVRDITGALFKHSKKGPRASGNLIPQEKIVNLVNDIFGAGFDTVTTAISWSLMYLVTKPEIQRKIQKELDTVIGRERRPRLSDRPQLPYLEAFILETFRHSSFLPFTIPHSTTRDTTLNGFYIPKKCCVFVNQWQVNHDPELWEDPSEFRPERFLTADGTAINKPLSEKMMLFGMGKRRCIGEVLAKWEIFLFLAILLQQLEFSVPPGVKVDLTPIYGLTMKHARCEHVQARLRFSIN
Ubiquitin carboxyl-terminal hydrolase 1 (Homo sapiens), sequence (O94782 whole entry, looked up): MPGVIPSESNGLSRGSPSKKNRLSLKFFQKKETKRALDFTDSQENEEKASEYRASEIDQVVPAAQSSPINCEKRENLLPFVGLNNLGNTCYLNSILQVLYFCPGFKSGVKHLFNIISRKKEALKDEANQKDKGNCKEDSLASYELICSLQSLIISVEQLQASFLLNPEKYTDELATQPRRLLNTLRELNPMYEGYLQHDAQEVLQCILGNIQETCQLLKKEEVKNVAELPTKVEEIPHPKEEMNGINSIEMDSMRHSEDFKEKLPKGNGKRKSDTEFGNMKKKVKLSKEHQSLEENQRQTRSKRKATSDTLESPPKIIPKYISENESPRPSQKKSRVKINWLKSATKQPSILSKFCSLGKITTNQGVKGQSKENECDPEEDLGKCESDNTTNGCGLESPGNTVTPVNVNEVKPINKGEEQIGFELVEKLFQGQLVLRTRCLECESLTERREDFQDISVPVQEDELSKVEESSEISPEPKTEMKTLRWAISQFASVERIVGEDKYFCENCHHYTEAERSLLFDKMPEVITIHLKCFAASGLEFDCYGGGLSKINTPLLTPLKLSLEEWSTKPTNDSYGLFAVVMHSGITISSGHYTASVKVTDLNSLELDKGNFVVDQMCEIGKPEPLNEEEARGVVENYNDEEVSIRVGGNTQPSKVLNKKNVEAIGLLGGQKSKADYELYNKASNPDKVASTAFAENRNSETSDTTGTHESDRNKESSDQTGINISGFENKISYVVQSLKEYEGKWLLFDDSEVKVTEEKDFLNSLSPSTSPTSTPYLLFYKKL
3',5'-cyclic-AMP phosphodiesterase 4B (Homo sapiens), sequence (Q07343 whole entry, looked up): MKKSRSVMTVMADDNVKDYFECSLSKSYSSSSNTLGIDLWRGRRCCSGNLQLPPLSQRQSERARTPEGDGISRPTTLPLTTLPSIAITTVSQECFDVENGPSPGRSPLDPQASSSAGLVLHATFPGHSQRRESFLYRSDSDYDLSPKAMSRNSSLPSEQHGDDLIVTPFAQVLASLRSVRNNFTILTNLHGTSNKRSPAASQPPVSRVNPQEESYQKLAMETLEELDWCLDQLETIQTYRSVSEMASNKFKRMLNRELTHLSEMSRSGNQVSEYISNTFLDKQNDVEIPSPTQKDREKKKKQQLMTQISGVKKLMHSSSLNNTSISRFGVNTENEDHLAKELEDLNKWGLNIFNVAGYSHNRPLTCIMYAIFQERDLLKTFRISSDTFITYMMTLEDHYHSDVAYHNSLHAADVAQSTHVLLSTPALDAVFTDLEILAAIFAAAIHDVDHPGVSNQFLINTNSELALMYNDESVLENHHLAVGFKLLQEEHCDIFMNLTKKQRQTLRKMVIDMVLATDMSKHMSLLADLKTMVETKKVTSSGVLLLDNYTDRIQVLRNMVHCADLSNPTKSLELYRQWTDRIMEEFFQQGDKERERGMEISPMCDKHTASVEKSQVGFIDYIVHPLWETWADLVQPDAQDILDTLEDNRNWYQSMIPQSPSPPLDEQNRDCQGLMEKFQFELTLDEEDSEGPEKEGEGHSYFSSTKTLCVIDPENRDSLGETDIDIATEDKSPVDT
Luciferin 4-monooxygenase (Photinus pyralis), sequence (P08659 whole entry, looked up): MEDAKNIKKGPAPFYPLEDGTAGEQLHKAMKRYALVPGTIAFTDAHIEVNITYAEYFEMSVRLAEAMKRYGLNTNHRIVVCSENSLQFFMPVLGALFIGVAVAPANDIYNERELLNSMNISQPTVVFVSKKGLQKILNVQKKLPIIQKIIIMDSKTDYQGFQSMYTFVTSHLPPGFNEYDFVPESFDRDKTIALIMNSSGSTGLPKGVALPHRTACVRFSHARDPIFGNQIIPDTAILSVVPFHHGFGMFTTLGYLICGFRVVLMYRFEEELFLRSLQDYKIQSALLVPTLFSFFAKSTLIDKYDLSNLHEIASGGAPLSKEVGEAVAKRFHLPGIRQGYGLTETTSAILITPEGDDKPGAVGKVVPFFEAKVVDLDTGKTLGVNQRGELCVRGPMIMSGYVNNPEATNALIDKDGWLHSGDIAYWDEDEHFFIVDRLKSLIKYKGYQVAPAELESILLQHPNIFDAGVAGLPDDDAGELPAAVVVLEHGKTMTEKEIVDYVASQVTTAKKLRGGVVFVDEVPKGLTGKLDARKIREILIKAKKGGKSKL
Cytochrome P450 3A4 (Homo sapiens), sequence (P08684 whole entry, looked up): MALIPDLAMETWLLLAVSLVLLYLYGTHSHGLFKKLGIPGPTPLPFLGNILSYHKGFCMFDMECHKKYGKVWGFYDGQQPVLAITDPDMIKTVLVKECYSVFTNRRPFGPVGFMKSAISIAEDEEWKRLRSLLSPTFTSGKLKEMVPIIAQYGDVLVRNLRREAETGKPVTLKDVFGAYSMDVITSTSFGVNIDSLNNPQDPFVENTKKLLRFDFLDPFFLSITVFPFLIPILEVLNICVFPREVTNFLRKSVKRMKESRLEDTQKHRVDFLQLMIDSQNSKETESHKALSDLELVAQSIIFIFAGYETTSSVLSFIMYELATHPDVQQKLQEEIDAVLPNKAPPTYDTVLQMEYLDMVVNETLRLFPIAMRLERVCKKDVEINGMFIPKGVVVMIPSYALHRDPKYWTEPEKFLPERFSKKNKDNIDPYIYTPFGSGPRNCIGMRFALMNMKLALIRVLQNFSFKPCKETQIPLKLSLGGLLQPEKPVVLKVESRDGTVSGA

For `CC1=C2[C@@H]3OC(=O)[C@@H](C)[C@@H]3CC[C@]2(C)C=CC1=O`, the molecule was called inactive in [1], in assay [4] and in assay [7]. Besides, the Potency in assay [2] was 10 µM (active); in assay [5], > 20.6 µM (inactive); in assay [6] it was > 20.6 µM (inactive). The activity change, negative = inhibition in assay [3] (at 17.2 µM (top of the series)) was -9.62% (inactive); in assay [9] (at 25.7 µM (top of the series)) it was 0.607% (inactive). In addition, the Potency entry (in assay [8]; in [10]; in assay [11]; in assay [12]; in the assay with C2A; in the assay on FAB9) was “inactive” in each case. In addition, the max response in [9] (setting [18]) is -1.82%; in [9] (setting [19]) it was -3.78%. Also, the activity, negative = inhibition in assay [13] (at 28.7 µM (top of the series), parasite line A) was -27% (inactive); in assay [13] (at 28.7 µM (top of the series), parasite line B) it was -4.04% (inactive).
On to `CCNC[C@H](O)c1cccc(O)c1`, for which the molecule was classed as inactive in assay [1], in assay [4] and in assay [7]. Further, the Potency entry (in assay [2]; in assay [8]; in assay [11]; in assay [12]; in the assay with C2A; in the assay on CP185) was “inactive” each time. Moreover, in the assay on FAB9, the Potency entry was “inactive”. Further, the results for the activity change, negative = inhibition in assay [3] (at 17.2 µM (top of the series)) and in [9] (at 25.7 µM (top of the series)) were -13.2% (inactive) and -1.26% (inactive), respectively. The Potency in assay [5] was > 20.6 µM (inactive). For the same molecule, the max response in assay [9] (setting [18]) was -11.3%; in [9] (setting [19]) it was -12.3%. The activity, negative = inhibition is -4.47% (inactive) in assay [13] (at 12.8 µM (top of the series), parasite line A) and 2.63% (inactive) in [13] (at 12.8 µM (top of the series), parasite line B).
As to `CCNc1nc(Cl)nc(NC(C)C)n1`, the call in [7] was inactive. In addition, the Potency entry in assay [14], in assay [15], in assay [16] and in assay [10] was “inactive” each time. In addition, the activity change, negative = inhibition in [9] (at 57.5 µM (top of the series)) is 7.77% (inactive). Moreover, the max response in assay [9] (setting [18]) worked out at 2.72%; in [9] (setting [19]), 11.1%.
Regarding `O=S1OCC2C(CO1)C1(Cl)C(Cl)=C(Cl)C2(Cl)C1(Cl)Cl` (stereo not given), in assay [7], the call was inactive. Besides, the Potency entry in [17], in assay [15], in [16] and in assay [10] was “inactive” in each case. Besides, the activity change, negative = inhibition in assay [9] (at 57.5 µM (top of the series)) was 5.66% (inactive). Moreover, the max response in assay [9] (setting [18]) was -0.733%; in [9] (setting [19]), 5.32%.
Consider `COc1ccc(OC)c([C@H](O)[C@H](C)N)c1`, for which the call in assay [1] and in assay [4] was inactive. In addition, the Potency entry in [2], in assay [8] and in assay [10] was “inactive” throughout. The activity change, negative = inhibition was 4.39% (inactive) in assay [3] (at 17.2 µM (top of the series)), 2.27% (inactive) in [3] (at 38 µM (top of the series)) and 1.13% (inactive) in [9] (at 25.7 µM (top of the series)). The Potency in assay [5] is > 46 µM (inactive) and > 20.6 µM (inactive); in assay [6], > 46 µM (inactive) and > 20.6 µM (inactive). Further, the max response in assay [9] (setting [18]) is 7.1%; in assay [9] (setting [19]) it was 6.97%.
`O=C(Nc1cccc(F)c1)N1CCC2(CC1)CCN(C(=O)Oc1ccccc1)CC2`: the outcome in [1], in assay [4] and in assay [7] was inactive. For the same molecule, the Potency entry in assay [2] and in assay [8] was “inactive” each time. Moreover, the activity change, negative = inhibition in assay [3] (at 7.69 µM (top of the series)) was 12% (inactive); in [9] (at 57.5 µM (top of the series)), -7.04% (inactive). For the same molecule, the Potency in assay [6] is > 46 µM (inactive). For the same molecule, the max response in [9] (setting [18]) was -23.3%; in [9] (setting [19]), -28%.
`C[C@H]1C(=O)O[C@@H]2CCN3CC=C(COC(=O)[C@@](C)(O)[C@@]1(C)O)[C@H]23`: the result in assay [1], in assay [4] and in assay [7] was inactive. For the same molecule, the Potency entry in [2], in assay [8] and in [10] was “inactive” throughout. Also, the figures for the activity change, negative = inhibition in [3] (at 17.2 µM (top of the series)) and in assay [9] (at 25.7 µM (top of the series)) were 3.38% (inactive) and -2.11% (inactive), respectively. Also, the Potency in assay [5] and in [6] was > 20.6 µM (inactive) throughout. The results for the max response in [9] (setting [18]) and in [9] (setting [19]) were 4.14% and 3.19%, respectively.
